# Tests used:
# Experiment in all cases: yeast three-hybrid, YBZ-1, SC-Leu-His + 0.5 mM 3-AT, 4 days
# Conditions in all cases: tags: N-Gal4 AD-HA kept; label: inside an RPR1-promoter hybrid RNA with tandem MS2 sites; ssRNA
# PUM1 PUF domain R1-RLS = PUM1 PUF domain R1-RLS (Homo sapiens, UniProt Q14671 828-1176, S863R;R864L;Q867S)
# How it was run: (§1)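 Repeat regions from input (SC-Leu) and selection (SC-Leu-His + 0.5 mM 3-AT) plates were PCR-amplified and Illumina-sequenced after four days of growth. The cells were strain YBZ-1 with a LexA–MS2 coat fusion and a HIS3 reporter, co-expressing Pumilio-1 PUF domain libraries and matching RNA elements from a centromeric plasmid. The interaction score is the log change in variant frequency from input to selection, taken in log2 with a pseudocount of 1 for absent variants.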
# PUM1 PUF domain R5-RFV = PUM1 PUF domain R5-RFV (Homo sapiens, UniProt Q14671 828-1176, C1007R;R1008F;Q1011V)
# How it was run: as §1
# PUM1 PUF domain R5-NQR = PUM1 PUF domain R5-NQR (Homo sapiens, UniProt Q14671 828-1176, C1007N;R1008Q;Q1011R)
# How it was run: as §1
sequence,measurement,setting,value
GGCUAGAACUAGUGGAUCCCCCGGCGCCCGGCGGCUCGAGCCCGGGUAAGUGUAAAUUGUCUGCAUGCCGCCGGGCGCCAUGCCUGCAGGUCGACUCUAGAAAACAUG,binding signal,PUM1 PUF domain R1-RLS,2.64 log2 enrichment (interaction score)
GGCUAGAACUAGUGGAUCCCCCGGCGCCCGGCGGCUCGAGCCCGGGUAAGUGUGAAUAGUCUGCAUGCCGCCGGGCGCCAUGCCUGCAGGUCGACUCUAGAAAACAUG,binding signal,PUM1 PUF domain R5-RFV,1.88 log2 enrichment (interaction score)
GGCUAGAACUAGUGGAUCCCCCGGCGCCCGGCGGCUCGAGCCCGGGUAAGUGUCAAUAGUCUGCAUGCCGCCGGGCGCCAUGCCUGCAGGUCGACUCUAGAAAACAUG,binding signal,PUM1 PUF domain R5-NQR,4.31 log2 enrichment (interaction score)
same,binding signal,PUM1 PUF domain R5-RFV,5.48 log2 enrichment (interaction score)
